# Hits are enriched below; roughly 17% of the tested compounds scored in any of these assays.
# TDP1 cell noCPT: qHTS for Inhibitors of human tyrosyl-DNA phosphodiesterase 1 (TDP1): qHTS in cells in absence of CPT | DT40 Tdp1-/- hTDP1 cells, no CPT, ATP luminescence, 48 h | actives 15% (n = 420,000) | Potency, µM (highest dose often 46.2 µM), most hits filed as inhibitors; further: nearly all actives have a fitted effect of over 55% in size
#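 Stably hTDP1-transfected Tdp1-null chicken DT40 cells were treated with library compounds minus camptothecin and grown for at least 48 hr at 37 °C, after which cellular ATP was quantified by luminescence.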
# ClpP mod: qHTS Assay for Activators of ClpP; purified B. subtilis ClpP, FRET peptide cleavage, 20 min; Potency, µM (highest dose often 57.5 µM); ATP-dependent Clp protease proteolytic subunit (Bacillus subtilis (strain 168)), P80244; actives 1.9% (n = 340,000); active means well fitted falling curve with a large enough effect; inconclusive means small, poorly fitted or top-dose-only effect; inactive means no such curve, though single readings can be large or run the other way; further: the source files actives as falling curves though it sought activators and does not explain the sign; nearly all actives have a fitted effect of over 65% in size
#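 Buffer: 100 mM Tris/HCl pH8, 100 mM KCl, 0.05% low protease BSA, 2.5% glycerol, 0.01% Tween-20. ClpP 10 microg/mL final; 20 min RT; delta FRET normalized to ADEP and DMSO controls.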
# TDP1 inh: qHTS Assay for Inhibitors of Tyrosyl-DNA Phosphodiesterase (TDP1) | Tyrosyl-DNA phosphodiesterase 1 (Homo sapiens), Q9NUW8 | recombinant TDP1, AlphaScreen DNA substrate cleavage | Potency, µM (titrated, usually from 130 µM), hits mostly inhibitors | actives 0.28% (n = 350,000) | AID 485290, 2010; further: nearly all actives have a fitted effect of over 40% in size
# Target sequence (Q9NUW8 whole entry, looked up): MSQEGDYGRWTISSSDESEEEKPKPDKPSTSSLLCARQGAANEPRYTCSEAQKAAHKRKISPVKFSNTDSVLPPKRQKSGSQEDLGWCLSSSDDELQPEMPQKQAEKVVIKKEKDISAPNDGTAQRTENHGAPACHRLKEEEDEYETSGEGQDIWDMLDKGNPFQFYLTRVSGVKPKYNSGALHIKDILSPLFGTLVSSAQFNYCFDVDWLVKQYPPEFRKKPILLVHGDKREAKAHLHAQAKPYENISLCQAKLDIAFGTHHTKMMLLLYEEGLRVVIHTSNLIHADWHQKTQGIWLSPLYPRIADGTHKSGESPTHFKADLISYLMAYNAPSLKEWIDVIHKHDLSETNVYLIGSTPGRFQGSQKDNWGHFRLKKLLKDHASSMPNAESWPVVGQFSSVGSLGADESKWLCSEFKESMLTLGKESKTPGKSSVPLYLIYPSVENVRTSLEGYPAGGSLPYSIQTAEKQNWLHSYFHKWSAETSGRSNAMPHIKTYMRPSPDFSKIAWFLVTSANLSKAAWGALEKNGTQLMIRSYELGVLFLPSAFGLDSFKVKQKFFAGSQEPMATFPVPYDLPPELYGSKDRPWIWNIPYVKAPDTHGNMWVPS
#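 AlphaScreen read-out: signal falls as enzyme removes the 3' tyrosine-FITC from a 5'-biotinylated DNA oligo (15 nM, 5 min, RT). Enzyme was E. coli-made recombinant Tdp1 at 1 nM, exposed to compound for 15 min beforehand; beads 10 ug/ml, 10 min.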
# DT40 TDP1 CPT: qHTS for Inhibitors of human tyrosyl-DNA phosphodiesterase 1 (TDP1): qHTS in cells in presence of CPT | actives 12% (n = 420,000) | chicken DT40 Tdp1-/-;hTDP1 cells + 20 nM CPT, ATP luminescence, 48 h | Potency, µM (titrated, usually from 46.2 µM), usual class: inhibitors; further: nearly all actives have a fitted effect of over 55% in size
#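 Chicken DT40 Tdp1-/- cells complemented with human TDP1, 400 cells/well, exposed to compounds plus 20 nM camptothecin for at least 48 h at 37 C; viability read as ATP content by CellTiter-Glo luminescence.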
# A number is an active result; . = inactive; ? = inconclusive; / = no result shown; ! = a repeat was not active; [ ] = dose if it differs, or a comment. Unless noted, the call rests on the fitted dose curve; in most records, active means well fitted curve in the direction sought with a large enough effect; inconclusive means small, poorly fitted or top-dose-only effect, or another doubt; inactive means no such curve, though single readings can be large; an effect the other way counts as inactive or inconclusive.
SMILES,TDP1 cell noCPT,ClpP mod,TDP1 inh,DT40 TDP1 CPT
O=C(COc1ccccc1)NCC(=O)Nc1cccc(S(=O)(=O)NC2=NCCC2)c1,.,/,.,.
COC(=O)[C@@]1(Cc2ccc(OC)cc2)[C@H]2c3cc(C(=O)N4CCCC4)n(CCc4ccccn4)c3C[C@H]2CN1C(=O)c1ccccc1,/,/,.,/
CC(C)(C)S(=O)(=O)N1C[C@H]2CC/C=C\C/C=C\2[C@@H]1CCO,13µM,.,/,21µM
CCOC(=O)c1ccccc1NC(=O)CSc1ncc2c(n1)-c1ccccc1N(CC)S2(=O)=O,16.4µM,.,.,?
Cc1ccc2c(c1)C(c1ccc(F)cc1)N(C(=O)COc1ccc(Cl)cc1Cl)CC(=O)N2 (centres undefined),?,.,.,21µM
O=C(CC1OC(=O)c2ccccc21)Nc1ccccc1N1CCOCC1 (centres undefined),.,.,.,.
CCOC(=O)C1CCCCN1C(=O)c1cc2ccc(OC)cc2c2cc(OC)c(OC)cc12 (centres undefined),18µM,?,/,?
O=C(CNc1cccc([N+](=O)[O-])c1)N/N=C/c1ccc([N+](=O)[O-])o1,2.6µM,/,.,2.9µM
Cc1ccc(Nc2ncnc3c2cnn3C)cc1,?,.,.,.
Cc1cc(N2CCN(S(=O)(=O)c3ccc4ccccc4c3)CC2)n2ncnc2n1,?,.,.,?
Cc1ccc(OCc2nc(-c3ccc(C(=O)NCCc4ccc(S(N)(=O)=O)cc4)cc3)oc2C)cc1,23µM,.,.,15µM
Cc1cc(Cl)ccc1OCC(=O)Nc1cccc(S(=O)(=O)NC2=NCCCCC2)c1,18.4µM,.,.,11.6µM
Cc1ccc(NS(=O)(=O)c2ccc3c(c2)CC(C)N3C(=O)C2CCC2)cc1Cl (centres undefined),10µM,.,.,16µM
Cc1ccc(-n2c(C)cc(/C=C3\SC(=O)NC3=O)c2C)cc1,.,.,/,.
CC1CN(Cc2ccccc2)C(C)CC1O (centres undefined),.,/,.,.
CC(C)(C)c1ccc(C(=O)N2CCC(C(=O)NCCC3=CCCCC3)CC2)cc1,18µM,.,.,?
COc1ccccc1OCCNC(=O)c1ccccc1C,.,.,.,.
CCC(C)NCCOc1ccc(C(C)(C)c2ccccc2)cc1 (centres undefined),16.4µM,/,.,?
Cc1ccccc1NC(=O)CSc1nnc(COc2ccc(Cl)cc2)o1,.,.,.,.
COc1ccccc1CC(=O)Nc1cc(S(=O)(=O)N2CCOCC2)ccc1N1CCOCC1,.,.,.,.
CCn1cc(C(=O)NCC(OC)OC)c(=O)c2cc(S(=O)(=O)N3CCC(C)CC3)ccc21,10.3µM,.,.,?
COc1ccc(S(=O)(=O)N2CC=C(C(=O)Nc3ccc(NC(C)=O)cc3)CC2)cc1,.,/,.,.
NCCC[C@H](N)C(=O)O,.,/,/,.
O=C(NCc1ccccn1)c1cc(-c2ccc(-c3ccccc3)cc2)nc2ccccc12,8.2µM,.,.,16µM
Cc1cc(C)c2c(=O)c3c(oc2c1)C(=O)N(CCCOC(C)C)C3c1ccccc1F (centres undefined),?,.,.,.
SMILES,TDP1 cell noCPT,ClpP mod,TDP1 inh,DT40 TDP1 CPT
COc1ccc(-n2c(CN3CCC(C)CC3)nc3ccc([N+](=O)[O-])cc3c2=O)c(OC)c1,?,.,.,18.4µM
CCn1cc(CN2CCc3c([nH]c4ccccc34)C2c2cccc(OC)c2OC)c(C)n1 (centres undefined),.,/,.,?
Fc1ccc(NC(=S)N/N=C/c2ccc(F)c(F)c2)cc1,6.5µM,/,.,4.1µM
COc1cccc(N2CCN(c3ncnc4c3nc3n4CCCCC3)CC2)c1,10µM,.,.,16µM
Cc1ccc(NC(=O)CN2C(=O)c3ccccc3Sc3ccc(C(=O)N4CCCC4)cc32)cc1,.,.,.,.
COc1ccc(C(=O)C[n+]2cccc3cc(Cl)ccc32)cc1,16µM,.,/,?
COc1ccc(-c2nnc(SCc3nnc(-c4ccc(Cl)cc4)o3)n2-c2ccccc2)cc1,16µM,.,.,16µM
COc1ccc(C2CC3(CC(C)(C)NC(=S)N3)Oc3cc(O)cc(C)c32)cc1 (centres undefined),8.2µM,.,.,9.2µM
CCC1CCc2sc(C(=O)NCC(c3ccc(OC)cc3)N3CCCC3)cc2C1 (centres undefined),23.1µM,.,.,?
Cc1ccc(CNC(=O)CCCN2C(=O)CCn3nc(-c4cccn4C)cc32)cc1,?,.,.,.
CC(=O)C(=Cc1ccccc1)c1ccccc1,.,.,/,?
CC(=NN=C(C)c1ccc(O)cc1)c1ccc(O)cc1,16µM,/,/,?
CC(C)C[C@H]1CNC(=S)N1C[C@H]1CCCN1C[C@H](CC(C)C)N1C[C@H](CC(C)C)N(CCc2ccccc2)C1=S,25.9µM,.,/,?
C=CCN1C(=O)/C(=C\c2ccc(Oc3nc(N4CCOCC4)nc(N4CCOCC4)n3)c(OC)c2)SC1=S,?,/,.,?
COc1cccc(/C=N/NC(=O)c2cc3c(OC)cccc3[nH]2)c1OC,7.3µM,.,.,.
O=C(CN1C(=O)NC2(CCCC2)C1=O)N1CCN(S(=O)(=O)c2cccc(C(F)(F)F)c2)CC1,.,.,/,.
CC(C)Nc1nc(NCCN2CCCC2)c2sc(-c3ccccc3)cc2n1,13µM,.,/,6.5µM
Cc1c(C(=O)OC2CCCCCC2)[nH]c2c1C(=O)CC(c1ccc(N(C)C)cc1)C2 (centres undefined),?,.,.,.
CC1CCc2c(sc3nnn(CC(=O)Nc4ccc(Cl)cc4)c(=O)c23)C1 (centres undefined),?,.,.,?
Cc1cc(N(C)C)cc(C)c1/C=C/c1ccnc2ccccc12,11µM,.,/,14µM
CCOC(=O)c1c(NC(=O)c2ccc(Br)cc2)sc2c1CCCC2,.,.,.,.
CC1CC=CC2C1C(=O)N(Cc1ccccc1)C2c1ccc(-c2ccoc2)cc1F (centres undefined),/,/,.,/
O=C(CN1C2CCCC1CC(NC(=O)C1CCCCC1)C2)Nc1ccccc1 (centres undefined),?,/,/,14.6µM
CC(C)C1C(=O)N(Cc2cn(CCC3OCCO3)nn2)CCS(=O)(=O)N1Cc1ccc(-c2ccccc2Cl)cc1 (centres undefined),15µM,.,/,16µM
COc1ccc(Cn2ccc3nc(C)c(C(=O)N4CCN(c5ccccc5F)CC4)cc3c2=O)cc1,18.4µM,?,.,23.1µM
O=C(c1ccc(F)cc1)C1CCN(CCn2c(=O)[nH]c3ccccc3c2=O)CC1,?,.,.,7.31µM!
COc1ccc(C(C)(O)c2nc(-c3ccc(S(C)(=O)=O)cc3)cs2)cc1 (centres undefined),23µM,.,/,?
COc1ccc(C2/C(=C(/O)c3ccc(C)cc3)C(=O)C(=O)N2C)c(OC)c1 (centres undefined),.,.,.,.
